Measured values from ChEMBL document CHEMBL1961873, “Compounds: GSK PKIS; Assays: Nanosyn kinase panel” (2012).

How the values were obtained:
[1] = target: Tyrosine-protein kinase receptor UFO (Homo sapiens) (UniProt P30530); settings: at 1 µM
[2] = target: Tyrosine-protein kinase Blk (Homo sapiens) (UniProt P51451); settings: at 0.1 µM
[3] = target: Tyrosine-protein kinase Blk (Homo sapiens) (UniProt P51451); settings: at 1 µM
[4] = target: T1, Cytoplasmic tyrosine-protein kinase BMX (Homo sapiens) (UniProt P51813); settings: at 0.1 µM
T1 sequence (whole entry): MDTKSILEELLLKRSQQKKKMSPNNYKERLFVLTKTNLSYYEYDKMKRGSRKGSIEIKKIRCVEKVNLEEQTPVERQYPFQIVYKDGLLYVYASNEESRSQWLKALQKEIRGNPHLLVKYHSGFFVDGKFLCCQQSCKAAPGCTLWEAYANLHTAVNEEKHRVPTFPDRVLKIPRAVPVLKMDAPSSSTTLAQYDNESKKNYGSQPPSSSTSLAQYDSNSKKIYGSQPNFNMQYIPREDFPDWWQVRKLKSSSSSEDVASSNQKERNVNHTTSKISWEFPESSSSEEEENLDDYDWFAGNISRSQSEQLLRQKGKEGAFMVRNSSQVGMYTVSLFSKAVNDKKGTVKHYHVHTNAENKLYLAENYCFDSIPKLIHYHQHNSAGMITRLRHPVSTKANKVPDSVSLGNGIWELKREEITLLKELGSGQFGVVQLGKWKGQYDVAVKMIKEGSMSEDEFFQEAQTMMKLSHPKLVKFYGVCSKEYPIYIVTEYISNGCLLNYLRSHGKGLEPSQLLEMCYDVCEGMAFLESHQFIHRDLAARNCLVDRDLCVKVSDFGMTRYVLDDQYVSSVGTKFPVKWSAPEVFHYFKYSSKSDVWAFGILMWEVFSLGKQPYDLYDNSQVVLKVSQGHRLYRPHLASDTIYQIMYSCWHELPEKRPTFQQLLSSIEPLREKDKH

[5] = target: T1, Cytoplasmic tyrosine-protein kinase BMX (Homo sapiens); settings: at 1 µM
[6] = target: Protein-tyrosine kinase 6 (Homo sapiens) (UniProt Q13882); settings: at 0.1 µM
[7] = target: Protein-tyrosine kinase 6 (Homo sapiens) (UniProt Q13882); settings: at 1 µM
[8] = target: Tyrosine-protein kinase BTK (Homo sapiens) (UniProt Q06187); settings: at 0.1 µM
[9] = target: Tyrosine-protein kinase BTK (Homo sapiens) (UniProt Q06187); settings: at 1 µM
[10] = target: Tyrosine-protein kinase CSK (Homo sapiens) (UniProt P41240); settings: at 0.1 µM
[11] = target: Tyrosine-protein kinase CSK (Homo sapiens) (UniProt P41240); settings: at 1 µM
[12] = target: T2, Discoidin domain-containing receptor 2 (Homo sapiens) (UniProt Q16832); settings: at 0.1 µM
T2 sequence (whole entry): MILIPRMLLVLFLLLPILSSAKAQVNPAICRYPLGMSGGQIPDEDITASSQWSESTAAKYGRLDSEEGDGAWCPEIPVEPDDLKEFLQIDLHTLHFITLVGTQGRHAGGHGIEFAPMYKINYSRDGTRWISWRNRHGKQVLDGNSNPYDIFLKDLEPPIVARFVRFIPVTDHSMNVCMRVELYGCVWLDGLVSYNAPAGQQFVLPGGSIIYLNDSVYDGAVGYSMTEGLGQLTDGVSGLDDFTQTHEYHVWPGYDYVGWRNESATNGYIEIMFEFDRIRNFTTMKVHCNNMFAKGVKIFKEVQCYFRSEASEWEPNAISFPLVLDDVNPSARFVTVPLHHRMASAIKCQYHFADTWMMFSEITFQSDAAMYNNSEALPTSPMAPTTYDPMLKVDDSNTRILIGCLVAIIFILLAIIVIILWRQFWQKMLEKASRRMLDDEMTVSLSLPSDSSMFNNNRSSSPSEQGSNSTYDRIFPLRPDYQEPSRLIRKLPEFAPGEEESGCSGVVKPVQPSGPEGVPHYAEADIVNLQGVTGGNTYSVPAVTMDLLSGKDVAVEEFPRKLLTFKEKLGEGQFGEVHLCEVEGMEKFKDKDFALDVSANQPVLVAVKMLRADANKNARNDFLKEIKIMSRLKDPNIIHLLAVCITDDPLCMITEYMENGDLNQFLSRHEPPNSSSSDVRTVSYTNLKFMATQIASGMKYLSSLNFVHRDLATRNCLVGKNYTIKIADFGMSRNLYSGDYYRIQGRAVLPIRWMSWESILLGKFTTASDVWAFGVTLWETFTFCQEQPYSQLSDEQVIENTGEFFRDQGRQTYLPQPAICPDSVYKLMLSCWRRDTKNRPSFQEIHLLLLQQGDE

[13] = target: T2, Discoidin domain-containing receptor 2 (Homo sapiens); settings: at 1 µM
[14] = target: Epidermal growth factor receptor (Homo sapiens) (UniProt P00533); settings: at 0.1 µM
[15] = target: Epidermal growth factor receptor (Homo sapiens) (UniProt P00533); settings: at 1 µM
[16] = test system: Epidermal growth factor receptor (Homo sapiens), P00533 [L858R]; settings: at 0.1 µM
[17] = test system: Epidermal growth factor receptor (Homo sapiens), P00533 [L858R]; settings: at 1 µM
[18] = test system: Epidermal growth factor receptor (Homo sapiens), P00533 [L861Q]; settings: at 0.1 µM
[19] = test system: Epidermal growth factor receptor (Homo sapiens), P00533 [L861Q]; settings: at 1 µM
[20] = test system: Epidermal growth factor receptor (Homo sapiens), P00533 [T790M]; settings: at 0.1 µM

Tyrosine-protein kinase BTK (Homo sapiens), sequence (Q06187 whole entry): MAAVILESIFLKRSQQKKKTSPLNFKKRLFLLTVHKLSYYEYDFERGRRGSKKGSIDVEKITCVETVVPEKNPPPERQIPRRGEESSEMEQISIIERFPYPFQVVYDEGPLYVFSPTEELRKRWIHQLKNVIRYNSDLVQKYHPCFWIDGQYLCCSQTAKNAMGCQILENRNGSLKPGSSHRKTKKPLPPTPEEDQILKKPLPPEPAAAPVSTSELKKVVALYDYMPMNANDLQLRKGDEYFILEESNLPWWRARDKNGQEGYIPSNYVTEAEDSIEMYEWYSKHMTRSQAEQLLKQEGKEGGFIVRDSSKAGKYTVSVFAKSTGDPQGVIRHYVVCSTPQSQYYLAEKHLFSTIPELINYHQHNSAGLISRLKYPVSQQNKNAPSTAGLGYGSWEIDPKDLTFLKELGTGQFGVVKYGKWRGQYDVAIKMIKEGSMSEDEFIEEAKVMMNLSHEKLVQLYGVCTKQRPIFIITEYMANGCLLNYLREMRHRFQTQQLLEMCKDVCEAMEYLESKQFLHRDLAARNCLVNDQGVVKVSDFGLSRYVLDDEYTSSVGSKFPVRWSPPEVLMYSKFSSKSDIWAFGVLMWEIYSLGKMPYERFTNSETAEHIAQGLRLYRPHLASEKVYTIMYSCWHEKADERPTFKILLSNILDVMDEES
Tyrosine-protein kinase Blk (Homo sapiens), sequence (P51451 2-505 limits assumed): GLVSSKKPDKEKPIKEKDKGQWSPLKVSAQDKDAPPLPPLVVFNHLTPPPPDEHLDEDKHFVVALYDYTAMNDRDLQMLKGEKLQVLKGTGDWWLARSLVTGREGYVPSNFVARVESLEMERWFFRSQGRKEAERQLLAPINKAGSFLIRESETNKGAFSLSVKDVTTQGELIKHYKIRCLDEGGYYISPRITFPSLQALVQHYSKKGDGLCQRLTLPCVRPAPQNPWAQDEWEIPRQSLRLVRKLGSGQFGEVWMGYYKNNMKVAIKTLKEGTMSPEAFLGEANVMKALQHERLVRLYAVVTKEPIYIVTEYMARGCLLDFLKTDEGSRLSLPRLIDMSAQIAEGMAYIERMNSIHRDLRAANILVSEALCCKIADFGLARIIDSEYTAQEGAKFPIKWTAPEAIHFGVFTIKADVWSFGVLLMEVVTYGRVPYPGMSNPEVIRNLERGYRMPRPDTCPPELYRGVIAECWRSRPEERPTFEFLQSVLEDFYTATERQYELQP
Protein-tyrosine kinase 6 (Homo sapiens), sequence (Q13882 whole entry, looked up): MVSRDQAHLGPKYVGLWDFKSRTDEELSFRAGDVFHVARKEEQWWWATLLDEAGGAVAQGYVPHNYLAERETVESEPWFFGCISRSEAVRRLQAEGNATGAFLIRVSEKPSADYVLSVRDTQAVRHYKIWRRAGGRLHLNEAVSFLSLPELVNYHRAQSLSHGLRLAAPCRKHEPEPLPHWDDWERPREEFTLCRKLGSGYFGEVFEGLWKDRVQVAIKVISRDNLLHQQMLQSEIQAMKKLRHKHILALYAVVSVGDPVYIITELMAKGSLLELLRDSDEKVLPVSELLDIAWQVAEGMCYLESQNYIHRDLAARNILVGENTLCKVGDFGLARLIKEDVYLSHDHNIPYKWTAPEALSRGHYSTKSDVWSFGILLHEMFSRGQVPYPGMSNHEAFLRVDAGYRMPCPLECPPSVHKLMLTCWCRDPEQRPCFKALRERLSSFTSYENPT
Epidermal growth factor receptor (Homo sapiens), sequence (P00533 whole entry): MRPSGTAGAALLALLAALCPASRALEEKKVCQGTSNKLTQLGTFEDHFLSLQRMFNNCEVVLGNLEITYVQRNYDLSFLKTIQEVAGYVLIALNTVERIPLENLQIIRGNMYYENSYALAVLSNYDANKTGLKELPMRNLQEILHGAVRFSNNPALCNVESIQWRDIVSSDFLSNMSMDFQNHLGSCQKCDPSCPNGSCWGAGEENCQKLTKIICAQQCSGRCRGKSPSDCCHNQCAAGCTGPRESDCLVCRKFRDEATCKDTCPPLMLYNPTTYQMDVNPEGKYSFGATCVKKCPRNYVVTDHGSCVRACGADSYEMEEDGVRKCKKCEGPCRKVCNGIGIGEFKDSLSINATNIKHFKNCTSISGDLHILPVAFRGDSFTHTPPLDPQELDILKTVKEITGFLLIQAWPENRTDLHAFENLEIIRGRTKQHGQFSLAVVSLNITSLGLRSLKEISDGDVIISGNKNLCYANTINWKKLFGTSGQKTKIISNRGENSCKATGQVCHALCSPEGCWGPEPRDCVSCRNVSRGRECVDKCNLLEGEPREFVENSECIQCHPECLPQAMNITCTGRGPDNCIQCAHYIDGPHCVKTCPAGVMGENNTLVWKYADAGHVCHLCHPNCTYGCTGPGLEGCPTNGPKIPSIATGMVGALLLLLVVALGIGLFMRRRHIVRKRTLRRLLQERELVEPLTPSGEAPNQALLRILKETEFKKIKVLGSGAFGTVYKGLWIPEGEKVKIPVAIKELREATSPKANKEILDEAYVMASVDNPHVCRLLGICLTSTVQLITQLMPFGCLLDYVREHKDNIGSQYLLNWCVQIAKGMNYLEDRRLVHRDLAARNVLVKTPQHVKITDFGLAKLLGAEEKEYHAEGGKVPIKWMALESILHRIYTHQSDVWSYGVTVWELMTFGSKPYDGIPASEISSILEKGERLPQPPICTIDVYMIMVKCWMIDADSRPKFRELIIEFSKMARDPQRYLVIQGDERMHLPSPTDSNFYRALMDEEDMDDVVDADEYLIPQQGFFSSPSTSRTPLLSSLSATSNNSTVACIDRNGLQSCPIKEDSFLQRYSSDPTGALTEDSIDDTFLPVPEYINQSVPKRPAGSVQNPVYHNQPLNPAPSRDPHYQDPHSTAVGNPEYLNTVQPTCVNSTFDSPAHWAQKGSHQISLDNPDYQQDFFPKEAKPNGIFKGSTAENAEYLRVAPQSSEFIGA
Tyrosine-protein kinase CSK (Homo sapiens), sequence (P41240 2-450 limits assumed): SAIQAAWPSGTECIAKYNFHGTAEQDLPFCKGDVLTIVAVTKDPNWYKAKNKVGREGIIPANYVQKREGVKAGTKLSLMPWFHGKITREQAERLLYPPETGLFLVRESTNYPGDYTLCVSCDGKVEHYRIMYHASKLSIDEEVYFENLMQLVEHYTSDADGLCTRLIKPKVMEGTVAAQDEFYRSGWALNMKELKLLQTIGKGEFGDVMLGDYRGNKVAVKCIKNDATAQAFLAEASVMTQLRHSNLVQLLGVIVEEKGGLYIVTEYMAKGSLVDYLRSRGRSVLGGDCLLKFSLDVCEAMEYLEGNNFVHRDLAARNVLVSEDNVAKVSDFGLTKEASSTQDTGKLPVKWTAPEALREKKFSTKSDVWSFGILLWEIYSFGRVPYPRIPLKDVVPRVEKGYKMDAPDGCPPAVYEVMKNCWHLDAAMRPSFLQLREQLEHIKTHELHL
Epidermal growth factor receptor (Homo sapiens), P00533 [L858R], sequence (P00533 whole entry L858R): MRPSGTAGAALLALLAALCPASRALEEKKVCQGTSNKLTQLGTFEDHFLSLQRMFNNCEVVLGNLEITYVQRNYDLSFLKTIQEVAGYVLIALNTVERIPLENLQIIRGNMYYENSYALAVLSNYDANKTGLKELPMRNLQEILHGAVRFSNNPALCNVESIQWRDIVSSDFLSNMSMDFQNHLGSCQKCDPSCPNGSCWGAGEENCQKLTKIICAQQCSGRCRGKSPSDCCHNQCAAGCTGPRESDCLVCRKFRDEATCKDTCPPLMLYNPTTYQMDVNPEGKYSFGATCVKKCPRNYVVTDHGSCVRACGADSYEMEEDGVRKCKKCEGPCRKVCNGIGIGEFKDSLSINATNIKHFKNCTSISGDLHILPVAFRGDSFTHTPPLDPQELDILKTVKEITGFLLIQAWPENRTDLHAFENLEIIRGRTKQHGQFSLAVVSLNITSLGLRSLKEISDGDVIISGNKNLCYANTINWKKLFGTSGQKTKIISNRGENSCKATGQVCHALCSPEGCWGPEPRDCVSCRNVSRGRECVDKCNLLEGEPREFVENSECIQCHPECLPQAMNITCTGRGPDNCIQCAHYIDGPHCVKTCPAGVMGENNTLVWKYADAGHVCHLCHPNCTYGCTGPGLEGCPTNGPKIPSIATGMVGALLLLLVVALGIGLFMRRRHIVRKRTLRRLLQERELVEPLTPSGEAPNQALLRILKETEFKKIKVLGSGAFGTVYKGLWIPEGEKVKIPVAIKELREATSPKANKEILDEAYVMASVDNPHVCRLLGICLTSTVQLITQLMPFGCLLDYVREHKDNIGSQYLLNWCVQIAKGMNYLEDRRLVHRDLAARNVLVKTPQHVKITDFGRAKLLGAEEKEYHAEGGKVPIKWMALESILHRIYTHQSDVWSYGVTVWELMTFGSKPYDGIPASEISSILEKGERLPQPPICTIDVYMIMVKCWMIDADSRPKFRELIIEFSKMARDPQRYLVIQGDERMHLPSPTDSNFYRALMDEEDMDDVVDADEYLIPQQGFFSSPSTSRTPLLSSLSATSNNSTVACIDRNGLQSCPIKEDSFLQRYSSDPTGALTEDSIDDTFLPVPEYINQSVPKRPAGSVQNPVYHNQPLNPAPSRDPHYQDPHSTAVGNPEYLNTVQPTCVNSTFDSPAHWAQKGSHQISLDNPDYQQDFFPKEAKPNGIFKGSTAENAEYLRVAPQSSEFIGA

COC(=O)c1ccc2c(c1)C(=Cc1cc(Br)c(O)c(Br)c1)C(=O)N2
inhibition [1]: -4.28% | inhibition [2]: 3.19% | inhibition [3]: 11.6% | inhibition [4]: 3.04% | inhibition [5]: 7.64% | inhibition [6]: 2.4% | inhibition [7]: 6.95% | inhibition [8]: -1.29% | inhibition [9]: 0.81% | inhibition [10]: -0.27% | inhibition [11]: 5.89% | inhibition [12]: 2.18% | inhibition [13]: 7.08% | inhibition [14]: 3.97% | inhibition [15]: 2.76% | inhibition [16]: -1.26% | inhibition [17]: 11.3% | inhibition [18]: 0.68% | inhibition [19]: 4.11% | inhibition [20]: 0.31%

NC(=O)c1cccc(Nc2nccc(Nc3cccc(F)c3)n2)c1
inhibition [1]: -2.93% | inhibition [2]: 0.38% | inhibition [3]: 13.8% | inhibition [4]: 4.88% | inhibition [5]: 37.9% | inhibition [6]: 4.3% | inhibition [7]: 36.2% | inhibition [8]: 0.63% | inhibition [9]: 7.3% | inhibition [10]: 0.49% | inhibition [11]: 9.32% | inhibition [12]: -1.54% | inhibition [13]: 6.93% | inhibition [14]: 1.6% | inhibition [15]: 10.6% | inhibition [16]: 0.01% | inhibition [17]: 31.4% | inhibition [18]: 0.09% | inhibition [19]: 10.1% | inhibition [20]: -0.56%

NS(=O)(=O)c1ccc(-c2cc3ccncc3cc2OCc2ccccc2)cc1
inhibition [1]: -1.13% | inhibition [2]: 2.2% | inhibition [3]: 3.91% | inhibition [4]: 4.23% | inhibition [5]: 4.75% | inhibition [6]: 2.61% | inhibition [7]: 5.54% | inhibition [8]: 0.49% | inhibition [9]: -0.08% | inhibition [10]: 4.58% | inhibition [11]: 5.2% | inhibition [12]: 1.3% | inhibition [13]: 2.48% | inhibition [14]: -0.53% | inhibition [15]: 2.78% | inhibition [16]: 5.04% | inhibition [17]: 12.6% | inhibition [18]: 3.81% | inhibition [19]: 5.67% | inhibition [20]: 1.46%

O=S(=O)(CCOCc1ccc(-c2ccc3ncnc(Nc4ccc(OCc5cccc(F)c5)c(Cl)c4)c3c2)o1)c1ccccc1
inhibition [1]: 1.46% | inhibition [2]: -1.07% | inhibition [3]: 1.68% | inhibition [4]: -0.56% | inhibition [5]: 1.08% | inhibition [6]: 0.18% | inhibition [7]: 1.77% | inhibition [8]: -1.67% | inhibition [9]: -1.3% | inhibition [10]: 1.76% | inhibition [11]: 1.36% | inhibition [12]: 1.97% | inhibition [13]: 3.8% | inhibition [14]: 71.9% | inhibition [15]: 84.7% | inhibition [16]: 25.1% | inhibition [17]: 77.3% | inhibition [18]: 33.8% | inhibition [19]: 68.4% | inhibition [20]: -0.58%

CCS(=O)(=O)c1ccc(OC)c(Nc2ncc(-c3cccc(OC)c3)o2)c1
inhibition [1]: -1.98% | inhibition [2]: 10.4% | inhibition [3]: 64.3% | inhibition [4]: -2.1% | inhibition [5]: 25.9% | inhibition [6]: 6.68% | inhibition [7]: 40.7% | inhibition [8]: 3.67% | inhibition [9]: 21.6% | inhibition [10]: -0.51% | inhibition [11]: 10.6% | inhibition [12]: 3.76% | inhibition [13]: 20% | inhibition [14]: 1.96% | inhibition [15]: 8.46% | inhibition [16]: 6.95% | inhibition [17]: 27.6% | inhibition [18]: 4.06% | inhibition [19]: 6.2% | inhibition [20]: 1.83%
